The values below come from paper PMC7862700, “An all-to-all approach to the identification of sequence-specific readers for epigenetic DNA modifications on cytosine”.

Assay in all cases: DAPPL (digital affinity profiling via proximity ligation, sequencing); 10 mM Tris-HCl pH 7.5, 50 mM NaCl, 1 mM DTT, 4% glycerol, room temperature, 30 min; GST-TFs on glutathione beads, 16-mer random dsDNA library, 0.1% formaldehyde crosslink after washing; high values mean tight binding
What all share (settings): protein: recombinant; tags: N-terminal GST; dsDNA, one strand shown

For one assay, the target named is T1, FLI1 (Homo sapiens, UniProt Q01543 1-452).
T1 sequence: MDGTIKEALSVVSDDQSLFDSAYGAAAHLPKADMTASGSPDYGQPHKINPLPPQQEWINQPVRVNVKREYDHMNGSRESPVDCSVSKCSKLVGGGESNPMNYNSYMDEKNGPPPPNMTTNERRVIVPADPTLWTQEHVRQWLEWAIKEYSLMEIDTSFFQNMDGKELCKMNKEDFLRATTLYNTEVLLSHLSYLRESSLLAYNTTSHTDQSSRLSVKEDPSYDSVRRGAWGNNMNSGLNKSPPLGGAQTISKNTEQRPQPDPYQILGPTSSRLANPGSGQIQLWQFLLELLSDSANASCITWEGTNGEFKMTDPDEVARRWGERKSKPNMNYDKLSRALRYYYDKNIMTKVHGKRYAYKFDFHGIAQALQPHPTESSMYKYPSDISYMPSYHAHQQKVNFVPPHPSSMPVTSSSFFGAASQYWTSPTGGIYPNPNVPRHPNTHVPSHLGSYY
In a few lines:
(§1)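 Sequencing on an Illumina NextSeq500 followed washing, crosslinking with 0.1% formaldehyde, proximity ligation (BsaI/T4 ligase, 1 h, 37 °C) and PCR amplification of pools that had been incubated for 30 min at room temperature with 200 nmole of a random double-stranded 16-mer DNA library in Tris/NaCl/DTT/glycerol buffer. Each pool held DNA-barcoded human transcription factors, expressed in yeast as GST fusions and captured on glutathione beads, plus a tag-only sample. Binding signal is a hexamer's read frequency for a factor divided by its frequency in the tag-only sample.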

For a further assay, the target named is T2, ELK1 (Homo sapiens, UniProt P19419 1-428).
T2 sequence: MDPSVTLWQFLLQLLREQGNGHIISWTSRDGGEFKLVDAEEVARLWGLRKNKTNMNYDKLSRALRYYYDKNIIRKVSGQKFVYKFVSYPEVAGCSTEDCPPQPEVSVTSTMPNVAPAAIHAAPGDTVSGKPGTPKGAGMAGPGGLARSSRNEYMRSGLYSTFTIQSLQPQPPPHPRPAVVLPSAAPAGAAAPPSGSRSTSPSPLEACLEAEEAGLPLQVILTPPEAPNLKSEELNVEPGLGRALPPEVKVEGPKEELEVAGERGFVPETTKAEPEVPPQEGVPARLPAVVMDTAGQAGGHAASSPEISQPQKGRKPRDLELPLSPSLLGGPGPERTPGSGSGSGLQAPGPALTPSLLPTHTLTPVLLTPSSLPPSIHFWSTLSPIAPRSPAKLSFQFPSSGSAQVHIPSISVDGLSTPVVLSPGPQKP
In short, it runs like this: as §1

In another assay the target is T3, GABPA (Homo sapiens, UniProt Q06546 1-454).
T3 sequence: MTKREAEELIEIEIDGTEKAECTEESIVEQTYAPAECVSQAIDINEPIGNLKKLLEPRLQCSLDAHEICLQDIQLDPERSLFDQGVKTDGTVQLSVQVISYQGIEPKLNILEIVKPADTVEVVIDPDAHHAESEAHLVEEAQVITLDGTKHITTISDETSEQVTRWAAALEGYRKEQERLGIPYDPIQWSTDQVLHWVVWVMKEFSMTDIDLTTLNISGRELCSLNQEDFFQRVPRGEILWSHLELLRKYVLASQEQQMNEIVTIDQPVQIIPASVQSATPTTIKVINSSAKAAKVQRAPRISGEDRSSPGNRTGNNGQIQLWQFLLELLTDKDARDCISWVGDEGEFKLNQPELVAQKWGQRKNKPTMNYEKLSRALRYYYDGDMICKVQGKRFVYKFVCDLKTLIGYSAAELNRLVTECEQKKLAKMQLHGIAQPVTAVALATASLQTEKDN
In short, it runs like this:
as §1

A further assay concerns the target T4, ERG (Homo sapiens, UniProt P11308 1-479).
T4 sequence: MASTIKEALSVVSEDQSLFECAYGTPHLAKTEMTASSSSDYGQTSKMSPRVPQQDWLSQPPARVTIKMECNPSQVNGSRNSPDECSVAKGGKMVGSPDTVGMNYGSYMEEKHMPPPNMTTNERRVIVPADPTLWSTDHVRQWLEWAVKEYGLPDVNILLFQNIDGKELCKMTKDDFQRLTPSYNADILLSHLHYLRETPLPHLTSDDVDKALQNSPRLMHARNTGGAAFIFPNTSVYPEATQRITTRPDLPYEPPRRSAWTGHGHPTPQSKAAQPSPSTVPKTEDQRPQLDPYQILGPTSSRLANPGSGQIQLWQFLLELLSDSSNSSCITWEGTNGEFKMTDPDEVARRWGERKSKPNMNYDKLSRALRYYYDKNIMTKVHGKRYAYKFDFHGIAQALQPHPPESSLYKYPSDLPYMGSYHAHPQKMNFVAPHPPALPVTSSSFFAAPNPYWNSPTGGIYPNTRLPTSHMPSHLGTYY
In short, it runs like this: as §1

The next assay addresses ELF1 (Homo sapiens, UniProt P32519 1-619). In a few lines: as §1
The next assay addresses T5, EHF (Homo sapiens, UniProt Q9NZC4 1-300).
T5 sequence: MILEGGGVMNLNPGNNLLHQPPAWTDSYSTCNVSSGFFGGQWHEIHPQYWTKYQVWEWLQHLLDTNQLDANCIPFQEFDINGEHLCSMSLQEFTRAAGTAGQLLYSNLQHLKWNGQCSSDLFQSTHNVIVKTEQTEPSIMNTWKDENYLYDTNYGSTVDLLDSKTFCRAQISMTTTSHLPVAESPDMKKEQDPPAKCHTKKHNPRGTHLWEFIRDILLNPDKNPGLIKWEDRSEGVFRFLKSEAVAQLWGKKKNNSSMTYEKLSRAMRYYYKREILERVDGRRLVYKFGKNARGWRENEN
In short, it runs like this: as §1

The target of a further assay is SPI1 (Homo sapiens, UniProt P17947 1-270). In short, it runs like this:
as §1

In the next assay the target is SPIB (Homo sapiens, UniProt Q01892 1-262). In a few lines:
as §1

The next assay has as its target T6, ELK3 (Homo sapiens, UniProt P41970 1-407).
T6 sequence: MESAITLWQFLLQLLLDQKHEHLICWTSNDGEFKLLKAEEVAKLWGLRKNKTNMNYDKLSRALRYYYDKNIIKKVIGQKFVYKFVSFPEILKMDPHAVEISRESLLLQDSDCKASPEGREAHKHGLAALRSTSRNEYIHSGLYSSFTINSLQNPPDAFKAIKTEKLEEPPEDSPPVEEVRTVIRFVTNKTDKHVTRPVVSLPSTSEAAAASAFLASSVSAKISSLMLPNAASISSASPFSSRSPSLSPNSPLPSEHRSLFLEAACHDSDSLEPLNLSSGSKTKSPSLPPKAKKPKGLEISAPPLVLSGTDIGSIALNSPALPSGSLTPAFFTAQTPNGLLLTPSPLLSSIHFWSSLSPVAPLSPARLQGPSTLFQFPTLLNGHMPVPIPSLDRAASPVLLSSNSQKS
In short, it runs like this: as §1

ELF1, sequence (P32519 whole entry): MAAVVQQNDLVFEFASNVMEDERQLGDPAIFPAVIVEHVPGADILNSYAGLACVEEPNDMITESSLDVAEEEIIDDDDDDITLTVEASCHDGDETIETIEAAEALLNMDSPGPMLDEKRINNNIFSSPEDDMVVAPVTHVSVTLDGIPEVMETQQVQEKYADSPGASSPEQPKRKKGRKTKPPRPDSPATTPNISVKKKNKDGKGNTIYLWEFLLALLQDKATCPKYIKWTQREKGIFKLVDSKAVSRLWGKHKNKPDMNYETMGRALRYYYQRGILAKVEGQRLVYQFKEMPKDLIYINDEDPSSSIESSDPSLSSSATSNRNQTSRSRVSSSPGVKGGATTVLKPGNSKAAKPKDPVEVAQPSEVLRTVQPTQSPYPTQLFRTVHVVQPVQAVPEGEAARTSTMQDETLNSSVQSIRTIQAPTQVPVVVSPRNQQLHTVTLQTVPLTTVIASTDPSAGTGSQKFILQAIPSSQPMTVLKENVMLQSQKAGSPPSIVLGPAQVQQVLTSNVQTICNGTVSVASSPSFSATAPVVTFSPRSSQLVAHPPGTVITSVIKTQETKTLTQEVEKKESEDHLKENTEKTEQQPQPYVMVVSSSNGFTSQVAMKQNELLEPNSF
SPIB, sequence (Q01892 whole entry): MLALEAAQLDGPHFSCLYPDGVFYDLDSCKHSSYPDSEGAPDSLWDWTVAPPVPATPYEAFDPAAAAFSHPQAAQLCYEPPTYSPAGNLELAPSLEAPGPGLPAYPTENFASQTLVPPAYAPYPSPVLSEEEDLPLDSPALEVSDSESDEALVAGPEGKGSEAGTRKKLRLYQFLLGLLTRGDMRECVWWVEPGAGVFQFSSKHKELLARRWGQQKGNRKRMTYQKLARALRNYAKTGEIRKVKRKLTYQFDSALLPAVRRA

For the sequence AATGCT, the binding signal with FLI1 was 1.16 fold enrichment (6-mer frequency, TF over GST control); in the assay with ELK1 it was 1.17 fold enrichment (6-mer frequency, TF over GST control); with GABPA, 1.14 fold enrichment (6-mer frequency, TF over GST control); with ERG, 1.16 fold enrichment (6-mer frequency, TF over GST control); in the assay with ELF1 it was 1.16 fold enrichment (6-mer frequency, TF over GST control); in the assay with EHF, 1.14 fold enrichment (6-mer frequency, TF over GST control). Moreover, the binding signal with SPI1 is 1.12 fold enrichment (6-mer frequency, TF over GST control); in the assay with SPIB, 1.16 fold enrichment (6-mer frequency, TF over GST control); with ELK3, 1.12 fold enrichment (6-mer frequency, TF over GST control).
For the sequence TTGTTC, the binding signal with FLI1 is 1.5 fold enrichment (6-mer frequency, TF over GST control); in the assay with ELK1, 1.41 fold enrichment (6-mer frequency, TF over GST control); with GABPA, 1.53 fold enrichment (6-mer frequency, TF over GST control); with ERG, 1.34 fold enrichment (6-mer frequency, TF over GST control); in the assay with ELF1 it was 1.44 fold enrichment (6-mer frequency, TF over GST control); with EHF it was 1.64 fold enrichment (6-mer frequency, TF over GST control). In addition, the binding signal was 1.51 fold enrichment (6-mer frequency, TF over GST control) with SPI1; 1.57 fold enrichment (6-mer frequency, TF over GST control) with SPIB; 1.39 fold enrichment (6-mer frequency, TF over GST control) with ELK3.
On to TACAGA, for which the binding signal with FLI1 is 1.08 fold enrichment (6-mer frequency, TF over GST control); with ELK1, 1.14 fold enrichment (6-mer frequency, TF over GST control); with GABPA, 1.25 fold enrichment (6-mer frequency, TF over GST control); in the assay with ERG, 1.11 fold enrichment (6-mer frequency, TF over GST control); with ELF1, 1.14 fold enrichment (6-mer frequency, TF over GST control); with EHF, 1.11 fold enrichment (6-mer frequency, TF over GST control). For the same sequence, the binding signal with SPI1 was 1.13 fold enrichment (6-mer frequency, TF over GST control); with SPIB it was 1.16 fold enrichment (6-mer frequency, TF over GST control); with ELK3 it was 1.06 fold enrichment (6-mer frequency, TF over GST control).
For CGATCT, the binding signal was 1.37 fold enrichment (6-mer frequency, TF over GST control) in the assay with FLI1; 1.25 fold enrichment (6-mer frequency, TF over GST control) with ELK1; 1.29 fold enrichment (6-mer frequency, TF over GST control) with GABPA; 1.28 fold enrichment (6-mer frequency, TF over GST control) with ERG; 1.3 fold enrichment (6-mer frequency, TF over GST control) with ELF1; 1.32 fold enrichment (6-mer frequency, TF over GST control) in the assay with EHF. Moreover, the binding signal with SPI1 was 1.22 fold enrichment (6-mer frequency, TF over GST control); in the assay with SPIB, 1.3 fold enrichment (6-mer frequency, TF over GST control); in the assay with ELK3 it was 1.3 fold enrichment (6-mer frequency, TF over GST control).
Turning to AAGTAT, the binding signal with FLI1 was 1.44 fold enrichment (6-mer frequency, TF over GST control); in the assay with ELK1, 1.4 fold enrichment (6-mer frequency, TF over GST control); in the assay with GABPA, 1.4 fold enrichment (6-mer frequency, TF over GST control); in the assay with ERG, 1.42 fold enrichment (6-mer frequency, TF over GST control); in the assay with ELF1 it was 1.36 fold enrichment (6-mer frequency, TF over GST control); with EHF, 1.43 fold enrichment (6-mer frequency, TF over GST control). Also, the binding signal is 1.36 fold enrichment (6-mer frequency, TF over GST control) in the assay with SPI1; 1.48 fold enrichment (6-mer frequency, TF over GST control) with SPIB; 1.46 fold enrichment (6-mer frequency, TF over GST control) with ELK3.
As to TCCATT, the binding signal was 1.34 fold enrichment (6-mer frequency, TF over GST control) with FLI1; 1.16 fold enrichment (6-mer frequency, TF over GST control) in the assay with ELK1; 1.3 fold enrichment (6-mer frequency, TF over GST control) with GABPA; 1.31 fold enrichment (6-mer frequency, TF over GST control) with ERG; 1.26 fold enrichment (6-mer frequency, TF over GST control) in the assay with ELF1; 1.27 fold enrichment (6-mer frequency, TF over GST control) with EHF. The binding signal is 1.33 fold enrichment (6-mer frequency, TF over GST control) with SPI1; 1.39 fold enrichment (6-mer frequency, TF over GST control) in the assay with SPIB; 1.26 fold enrichment (6-mer frequency, TF over GST control) with ELK3.
With TTCATG, the binding signal in the assay with FLI1 is 1.35 fold enrichment (6-mer frequency, TF over GST control); in the assay with ELK1 it was 1.26 fold enrichment (6-mer frequency, TF over GST control); with GABPA, 1.35 fold enrichment (6-mer frequency, TF over GST control); in the assay with ERG, 1.28 fold enrichment (6-mer frequency, TF over GST control); with ELF1, 1.33 fold enrichment (6-mer frequency, TF over GST control); with EHF, 1.29 fold enrichment (6-mer frequency, TF over GST control). Further, the binding signal is 1.32 fold enrichment (6-mer frequency, TF over GST control) in the assay with SPI1; 1.34 fold enrichment (6-mer frequency, TF over GST control) with SPIB; 1.22 fold enrichment (6-mer frequency, TF over GST control) with ELK3.
